# Measured values: paper PMC5540273 (PLoS ONE, 2017)
# Key:
# Settings in all cases: concentration: 1 μM, replicates: in singlicate; n = 1
# [1] = system: SGK
# [2] = system: SIK2
# [3] = system: SIK
# [4] = system: SLK
# [5] = system: T1, SNARK
# T1 construct: gene NUAK2
# [6] = system: SNRK
# [7] = system: SRC
# [8] = system: SRMS
# [9] = system: SRPK1
# [10] = system: SRPK2
# [11] = system: SRPK3
# [12] = system: STK16
# [13] = system: STK33
# [14] = system: STK35
# [15] = system: STK36
# [16] = system: STK39
# [17] = system: SYK
# [18] = system: SgK110
# [19] = system: T2, TAK1
# T2 construct: gene MAP3K7
# [20] = system: TAOK1
# 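Also: KINOMEscan kinase panel screen.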
SMILES,%Inh [1] [%],%Inh [2] [%],%Inh [3] [%],%Inh [4] [%],%Inh [5] [%],%Inh [6] [%],%Inh [7] [%],%Inh [8] [%],%Inh [9] [%],%Inh [10] [%],%Inh [11] [%],%Inh [12] [%],%Inh [13] [%],%Inh [14] [%],%Inh [15] [%],%Inh [16] [%],%Inh [17] [%],%Inh [18] [%],%Inh [19] [%],%Inh [20] [%]
O=c1cc(N2CCOCC2)nc2n(Cc3cccc4ccccc34)ccn12 [GSK2333389],0,0,0,0,0,0,0,0,29,0,0,0,0,2,0,0,2,0,0,0
CCn1cnc2c(N)ncnc21 [GW345098],25,2,19,18,0,0,20,12,24,19,18,12,10,0,5,0,3,0,4,16
Cn1cc(-c2ccc3c(c2)CCN3C(=O)Cc2ccccc2Cl)c2c(N)ncnc21 [GSK2608885],0,52,96.4,99.2,89,0,99.1,98.4,56,0,0,34,18,95.9,100,1,51,0,5,50
CCc1ccnc(/C=C/c2n[nH]c3cc(Sc4ccccc4C(=O)NC)ccc23)c1,0,0,0,0,10,0,4,100,53,0,14,0,4,0,12,0,0,47,1,0
NS(=O)(=O)c1cccc(-c2ccc3ncc(N4CCOCC4)nc3c2)c1 [GSK1535721],9,0,0,2,1,0,0,6,0,0,0,16,0,0,5,1,0,1,16,14
Cc1nnc(-c2ccc(C)c(-c3ccc(C(=O)Nc4ccc(NS(C)(=O)=O)cc4)cc3)c2)o1 [GW702865],2,0,0,0,1,0,0,2,23,34,3,0,0,0,24,14,33,4,4,0
COc1ccc(CNC(=O)NC2CCN(c3ccnc(Nc4ccc(OC)cc4)n3)C2)cc1 (stereo not drawn) [GSK1379727],25,0,1,0,0,0,0,5,43,35,0,16,0,0,0,5,22,7,0,0
CC(C)(C)n1cnc2c(N)ncnc21 [SKF-97359],0,0,0,0,0,0,0,0,0,36,0,0,0,0,0,0,0,85,22,0
Nc1nc(-c2ccc3c(N)n[nH]c3c2)cc(N2CCCC2)n1 [GSK2227430],0,0,0,0,3,0,0,0,4,0,0,8,0,0,0,0,0,0,0,0
